HSF1 inhib: HSF1 inhibitors in luciferase reporter cells, primary screen, cell-based, NIH3T3, luminescence; NIH3T3-HGL HSE-luciferase, MG132-induced, luminescence 8 h; hits give low values; 0.77% of 300,000 active; activity change, negative = inhibition, % at 7.5 µM (by protocol); AID 2098, 2009;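 active means more than half of replicate wells show activity change below -50%, luminescence cut by over half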;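 further: luciferase reports HSF-1 transcriptional activity via heat shock element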
HSF-1 act: HSF-1 activators, primary screen, NIH3T3-HGL cells, MG132 stress, luminescence, single point | NIH3T3-HGL HSF-1 luciferase reporter, 8 h; 100% = twice DMSO control signal | activation, % at 9 µM | 1.7% of 300,000 active | AID 504408, 2011;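 active means mean replicate activation of at least 50% with a set share of replicates each reaching 50%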
GAA850 FXN act: FXN promoter activators, primary screen, cell-based, luciferase luminescence, HEK293 lucGAA850 | 0.56% of 360,000 active | HEK293 lucGAA850 FXN promoter luciferase reporter, 24 h; percent of 10 µM SAHA response | activation, % at 6 µM;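 active means activation above the average of all compounds screened plus 3 SD, cutoff fixed separately per campaign, cut at about 7.5% in these data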
NR0B1 inh: DAX1 (NR0B1) inhibitors, primary screen, cell-based, HEK293, Gal4-DAX1, luciferase luminescence | inhibition, % at 6.75 µM | Nuclear receptor subfamily 0 group B member 1 (Homo sapiens), P51843 | HEK293 Gal4-DAX1 luciferase reporter | AID 504766, 2011 | 0.99% of 340,000 active;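 active means inhibition above the mean over all tested compounds plus 3 SD, cut at about 4.2% in these data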;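 further: inhibition shows as a rise in luminescence from relieved DAX1 repression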
Target sequence (P51843 207-470 limits assumed): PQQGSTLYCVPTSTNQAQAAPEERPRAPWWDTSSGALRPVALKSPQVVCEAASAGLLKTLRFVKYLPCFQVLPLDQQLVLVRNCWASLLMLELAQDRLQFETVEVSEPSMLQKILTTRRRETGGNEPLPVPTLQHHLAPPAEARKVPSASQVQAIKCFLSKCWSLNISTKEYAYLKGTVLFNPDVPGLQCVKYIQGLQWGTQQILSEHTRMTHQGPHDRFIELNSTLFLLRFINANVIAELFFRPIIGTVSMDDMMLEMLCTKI
AHR activator: AHR activators, primary screen, cell-based, luminescence, luciferase reporter, human; Aryl hydrocarbon receptor (Homo sapiens), P35869; AHR-responsive luciferase reporter cells; activation, % at 5 µM; 2.5% of 320,000 active; in the data active means activation above about 47%
AHR act cf: AHR activators, confirmation, cell-based, luminescence, luciferase reporter, human | human cells, AHR-responsive luciferase reporter | 87% of 2,300 active | AID 2845, 2010 | shares compounds with AHR activator | activation, % at 9 µM; in the data active means activation above about 49%;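 further: HepG2 hepatoma cells carrying a DRE-driven firefly luciferase reporter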
PXR counter: human PXR activators, counter-screen for AHR activator project, cell-based, luciferase luminescence. shares compounds with AHR activator. cell-based PXR reporter. activation, % at 11.6 µM. 88% of 2,300 active. AID 434939, 2010; in the data active means activation above about 11%;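 further: human hepatoma DPX-2 cells expressing full-length human PXR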
Each line names hits and unclear results; the compound was inactive in the other large screens (follow-up assays come after a bar, where shown). Most compounds without a hit are left out; they make up all but 5.4% or so of the library.

O=C(c1ccc2ccccc2n1)N1CCN(c2ccccc2O)CC1	AHR activator 92 | AHR act cf 107 | PXR counter 40
O=C1N=C(N2CCCCC2)S/C1=C\c1ccc(Cl)cc1	none
Brc1c(-c2ccc3c(c2)OCO3)nc2ncccn12	AHR activator 101 | AHR act cf 116 | PXR counter 22
COc1cc(/C=N/NC(=O)c2ccoc2C)cc(OC)c1OC	none
O=C(N=C1c2ccccc2CN1c1ccc(F)c(Cl)c1)c1cccnc1Cl	HSF-1 act 69, AHR activator 123 (no result: GAA850 FXN act, NR0B1 inh) | AHR act cf 113 | PXR counter 158
O=C(Nc1ccc(Cl)cc1)[C@@H]1[C@@H]2C(=O)N(c3ccc(Cl)cc3)C(=O)[C@@H]2[C@H]2C=CC=NN21	AHR activator 98 | AHR act cf 63 | PXR counter 13
CCC(=O)N1CCCC(C)(C(=O)Nc2ccc(OC(F)F)cc2)C1 (stereo unspecified)	none (no result: HSF1 inhib, HSF-1 act, NR0B1 inh, AHR activator)
CC(=O)c1c(C)nc(-c2ccc(Cl)cc2)nc1N=CN(C)C	AHR activator 90 | AHR act cf 98 | PXR counter 35
COc1ccc(Cn2c(-c3ccccc3C)nc3c(c(=O)c4ccccc4n3C)c2=O)cc1	none
Brc1ccc(-c2ccc(/C=N/Nc3nc4ccccc4[nH]3)o2)cc1	HSF-1 act 163, AHR activator 98 | AHR act cf 121 | PXR counter 12
CN(C(=O)c1nn(C)c2c1CSc1ccccc1-2)c1ccc(F)cc1	AHR activator 105 | AHR act cf 47 | PXR counter 64
Cc1ccccc1NC(=O)c1cc2ccccc2o1	AHR activator 103 | AHR act cf 122 | PXR counter 14
Cc1nc(SCC(=O)N(C)Cc2ccco2)c2c(C)c(C)sc2n1	AHR activator 92 | AHR act cf 55 | PXR counter 182
Nn1c(Cc2ccccc2F)nnc1SCn1nnc2ccccc2c1=O	none
c1ccc(C2Nc3ccccc3-c3nc4ccccc4n32)nc1 (stereo unspecified)	AHR activator 80 | AHR act cf 88 | PXR counter 114
CCOc1ccc(Nc2nc(-c3cccnc3)cs2)cc1	NR0B1 inh 6.2, AHR activator 115 | AHR act cf 181 | PXR counter 14
CC(c1nccs1)N(C)c1nc2nonc2nc1N(C)C (stereo unspecified)	none (no result: HSF1 inhib, HSF-1 act)
CSCCn1c(C(C)(C)C)cc(C(=O)O)c1C	none
O=C(CCC(=O)NNc1nc2ccccc2c2nc(-c3ccccc3)nn12)NCCCN1CCOCC1	AHR activator 84 | AHR act cf 91 | PXR counter 16
COc1ccc(C2c3[nH]c4ccccc4c3C[C@H]3C(=O)N(c4ccccc4C(=O)N4CCC[C@@H]4C(=O)O)C(=O)N23)cc1 (stereo partly specified)	none (no result: HSF1 inhib, HSF-1 act)
Cc1ccc(OC(C)C(=O)N(C)Cc2ccccc2)c([N+](=O)[O-])n1 (stereo unspecified)	none
Cc1cccn2c(=O)c(C=O)c(N3CCN(c4ccccc4)CC3)nc12	AHR activator 95 | AHR act cf 81 | PXR counter 65
COc1ccc(C(=O)N2CCCC(c3nc(-c4cccs4)no3)C2)cc1OC (stereo unspecified)	none
Cc1cccc(-n2ncc3c(NCCCn4ccnc4)ncnc32)c1	AHR activator 83 | AHR act cf 57 | PXR counter 45
CC(C)(C)n1nnnc1CN(Cc1ccco1)Cc1cc2cc3c(cc2[nH]c1=O)OCO3	AHR activator 111 | AHR act cf 96 | PXR counter 197
Cc1ccc(C(=O)N/C(=C\c2ccco2)C(=O)NCCCn2ccnc2)cc1	none
Cn1cc(/C=C(\NC(=O)c2ccccc2)C(=O)N2CCOCC2)c2ccccc21	AHR activator 85 | AHR act cf inactive | PXR counter 87
CN(C)S(=O)(=O)c1cccc(NC(=O)CSc2nnnn2-c2ccccc2)c1	none
CCCCCn1c(Sc2ncccn2)nc2c1c(=O)[nH]c(=O)n2C	none
O=c1[nH]c(=S)[nH]cc1Oc1ccc(Cl)cc1	none (no result: HSF1 inhib, HSF-1 act, AHR activator)
Cc1ccc2[nH]c3c(=O)n4c(nc3c2c1)SCC4	AHR activator 123 | AHR act cf 150 | PXR counter 31
CCCc1ccc2oc(C(=O)N3CCCC3)c(C)c2c1	none

Source: PubChem BioAssay (several laboratories)
